Test results taken from paper PMC4336329 (PLoS ONE, 2015).
About 2,200 (0.71%) of roughly 310,000 compounds showed an effect of 50% or more. The effect is printed as a negative number. What follows is part of a selection rich in strong results, with near analogues and random picks from the rest.

Each compound was assayed against human ether-à-go-go-related gene (hERG) potassium channel (human, UniProt Q12809) (assay: primary screen, population patch clamp on CHO cells stably expressing hERG; higher = less effect of the substance).
Sequence of human ether-à-go-go-related gene (hERG) potassium channel (Q12809 whole entry, looked up): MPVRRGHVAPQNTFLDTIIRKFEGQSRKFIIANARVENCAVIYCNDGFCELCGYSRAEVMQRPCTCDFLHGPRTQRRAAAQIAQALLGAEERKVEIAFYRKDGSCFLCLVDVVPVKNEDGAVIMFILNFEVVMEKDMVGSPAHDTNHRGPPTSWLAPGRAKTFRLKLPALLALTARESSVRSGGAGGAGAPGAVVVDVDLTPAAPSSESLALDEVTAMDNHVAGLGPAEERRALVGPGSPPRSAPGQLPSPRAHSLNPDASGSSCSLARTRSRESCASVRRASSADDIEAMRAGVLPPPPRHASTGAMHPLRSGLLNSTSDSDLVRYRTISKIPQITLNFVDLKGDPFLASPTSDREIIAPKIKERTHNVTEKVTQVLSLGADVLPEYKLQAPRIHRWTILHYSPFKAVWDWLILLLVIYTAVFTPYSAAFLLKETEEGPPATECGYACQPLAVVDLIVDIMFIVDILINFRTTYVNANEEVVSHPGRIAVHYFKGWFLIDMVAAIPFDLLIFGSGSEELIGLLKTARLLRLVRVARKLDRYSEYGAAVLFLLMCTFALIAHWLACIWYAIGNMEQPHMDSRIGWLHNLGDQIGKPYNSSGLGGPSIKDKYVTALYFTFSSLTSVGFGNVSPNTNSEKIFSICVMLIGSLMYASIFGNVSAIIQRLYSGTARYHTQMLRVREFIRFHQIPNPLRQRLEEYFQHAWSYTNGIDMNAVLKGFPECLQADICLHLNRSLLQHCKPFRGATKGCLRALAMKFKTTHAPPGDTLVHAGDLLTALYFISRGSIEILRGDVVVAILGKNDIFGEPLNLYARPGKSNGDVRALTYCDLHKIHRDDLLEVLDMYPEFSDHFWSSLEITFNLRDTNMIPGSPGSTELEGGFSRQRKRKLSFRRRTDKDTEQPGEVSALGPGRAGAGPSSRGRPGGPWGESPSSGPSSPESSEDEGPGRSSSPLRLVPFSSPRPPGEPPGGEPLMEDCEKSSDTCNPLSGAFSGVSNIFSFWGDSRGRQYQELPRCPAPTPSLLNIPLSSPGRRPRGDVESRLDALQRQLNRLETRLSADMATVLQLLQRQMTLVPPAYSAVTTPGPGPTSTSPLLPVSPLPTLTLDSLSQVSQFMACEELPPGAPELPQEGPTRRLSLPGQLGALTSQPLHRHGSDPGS

SMILES	hERG current change (%, negative = inhibition) at 1uM
COc1cccc(CCN2CCC(CNS(=O)(=O)c3cc(-c4cc(C)no4)ccc3C)CC2)c1	-20.1%
CCN1CCN(c2nc(-c3cccs3)nc3ccccc23)CC1	-66.2%
Cc1ccc([N+](=O)[O-])c2c1C(N1CC(C)OC(C)C1)C(C)(C)O2 (stereo not shown)	17.1%
OCCC1CN(Cc2cccc(-n3cccn3)c2)CCN1Cc1ccccc1 (stereo not shown)	-13.4%
CCNS(=O)(=O)c1ccc(CCC(=O)N2CCN(c3ccccc3)CC2)cc1	3.97%
C[n+]1c2n(c3ccccc31)N=C(c1ccc(Cl)cc1)CS2.[Br-]	-51.9%
O=C(COc1ccccc1)N1CCN(S(=O)(=O)c2cccs2)CC1	-7.49%
O=C(CN1CCN(C/C=C/c2ccccc2)CC1)Nc1ccccc1C(=O)NC1CC1	-88.8%
O=C(NNC(=S)Nc1ccc(F)cc1)c1ccccc1OC(F)F	6.53%
O=C(c1ccco1)N1CCN(C(=O)C2CC(c3ccccc3F)=NO2)CC1 (stereo not shown)	3.75%
OC(COC(c1ccccc1)c1ccccc1)CN1CCN(c2ccccn2)CC1 (stereo not shown)	-73.5%
N#CCCn1cc(C(=O)Nc2ccc(F)cc2)c(-c2ccc([N+](=O)[O-])cc2)n1	6.48%
COc1ccc(OC)c(NC(=O)NC2CCCCCCC2)c1	9.24%
COc1ccc2c(c1)c(C(=O)O)c(C)n2CC(C)C	-2.31%
COc1ccc(-n2cc(-c3ccc(OC(F)F)cc3)[n+]3c2CCCCC3)cc1.[Br-]	-52.9%
O=C(O)Cn1nc2c3c(cccc3c1=O)-c1ccccc1-2	8.49%
COc1ccc(-c2nc(CS(=O)CC(=O)NCc3ccco3)c(C)o2)cc1 (stereo not shown)	-1.89%
CCN1CCCC1Cn1cnc2c([nH]c3ccc(C)cc32)c1=O (stereo not shown)	-63.4%
CCNc1nc(N)nc(Oc2ccc(OCCOc3ccccc3)nn2)n1	8.36%
Cc1ccc(S(=O)(=O)Nc2ccc3c(c2)nc(CCN2CCN(c4ccccn4)CC2)n3C)cc1	-80.7%
CCOC(=O)c1nnc(-c2ccccc2)nc1NC	2.74%
COc1ccc(CNCCC(c2ccccc2)c2ccc3c(c2)OCO3)cc1.Cl (stereo not shown)	-68.7%
O=C(/C=C/c1cccnc1)c1cc(F)ccc1O	8.59%
S=C(NCc1ccncc1)Nc1ccccc1	7.34%
CCOC(=O)c1sc2nc(C)nc(N3CCCCC3C)c2c1C (stereo not shown)	-5.1%

SMILES	hERG current change (%, negative = inhibition) at 1uM
O=C(Nc1cc(Cl)ccc1N1CCOCC1)c1cc2ccccc2o1	8.14%
N#Cc1c(-c2ccccc2)cc(-c2ccc3c(c2)OCO3)[nH]c1=O	11%
Cc1ccc(NS(=O)(=O)c2ccc(C(=O)N3CCN(c4ncccn4)CC3)cc2)cc1	1.36%
COc1cc(C(C)=O)ccc1OCCCN1CCC(Cc2ccccc2)CC1.O=C(O)C(=O)O	-82.8%
CCOc1ccccc1NC1c2ccccc2C(=O)N1Cc1ccco1 (stereo not shown)	7.42%
CCCC(=O)Nc1nc2c(C)c(Cl)ccc2s1	6.64%
COc1ccc2nc(C)cc(N3CCN(S(=O)(=O)c4ccccc4F)CC3)c2c1	-62.2%
Cc1ccc(CC(=O)N2CCN(c3ccc([N+](=O)[O-])cc3)CC2)cc1	-30.4%
CCCc1cc(=O)oc2cc(C)cc(OCC(=O)Nc3ccc(CN4CCOCC4)cc3)c12	10.4%
Clc1ccc(SCCOCCN2CCCCC2)cc1.O=C(O)C(=O)O	-61.1%
Cl.O=C(OC1CCN(CCCl)CC1)C(c1ccccc1)c1ccccc1	15.9%
N#Cc1cnn2c(-c3cccc(C(F)(F)F)c3)ccnc12	1.86%
Cl.O.O=c1c2ccccc2nc2n1CC/C2=C/N1CCN(c2cccc(C(F)(F)F)c2)CC1	5.54%
COc1ccc(CCNC(=O)c2cc3c(=O)n4ccccc4nc3n(C3CCCCC3)c2=N)cc1OC	-61.9%
CCC(C)(C)n1nnnc1CN1CCC(c2nc3ccc(C)cc3[nH]2)CC1	-25.7%
Cc1cc(OCC(=O)NC(Cc2c[nH]c3ccc(O)cc23)C(=O)O)c2c(C)c(C)c(=O)oc2c1 (stereo not shown)	14.5%
CSc1ccc(CN2CCC(C(=O)NCc3ccc(C)cc3)CC2)cc1.O=C(O)C(=O)O	-76.1%
Cc1cc(C[n+]2ccsc2N)c2ncccc2c1.[Br-]	-20.1%
N=c1c(C(=O)NC2CCCCC2)cc2c(=O)n3ccccc3nc2n1CC1CCCO1 (stereo not shown)	-79.2%
O=C(Nc1ccccc1)N1CCN(c2ncccn2)CC1	6.7%
O=C(COn1nnc2ccc(Cl)cc21)NCc1ccccc1	0.51%
COc1ccccc1CNC(=O)CN1CCC(n2cnc3cc(F)ccc32)CC1	-59.1%
CC(C)C(NC(=O)OCc1ccccc1)C(=O)OCC(=O)NC1CC1 (stereo not shown)	11.3%
CCc1ccc(-c2nc(CN3CCC(C(=O)NCCc4ccc(OC)c(OC)c4)CC3)c(C)o2)cc1	-40%
CCOC(=O)c1c(NC(=S)Nc2ccccc2)sc2c1CCN(C)C2	-62.8%

SMILES	hERG current change (%, negative = inhibition) at 1uM
O=C(NCCCc1ccccc1)C1CCC(=O)N(Cc2ccc(Cl)cc2)C1 (stereo not shown)	-6.98%
CC(NC(=O)c1cccnc1)C(c1cccs1)N1CCN(C)CC1 (stereo not shown)	8.63%
Cc1ccc(C(=O)Nc2ccccc2SCC2CSc3nc4ccccc4c(=O)n32)cc1 (stereo not shown)	-39%
Cl.Oc1ccc(CCNc2c3ccccc3nc3ccccc23)cc1O	-3.93%
CCCn1c(N)c(N(CCOC)C(=O)c2ccc(F)cc2)c(=O)[nH]c1=O	12.9%
COc1ccc(CCNC(=O)c2c(O)c3cccc4c3n(c2=O)CC4)cc1OC	-6.66%
CN1CCN(CCNC(=O)Nc2ccc([N+](=O)[O-])cc2)CC1	10.7%
COc1cc2c(cc1OC)CN(CC(=O)Nc1ccccc1C(=O)NC1CC1)CC2	-6.04%
O=C(CN1CCN(S(=O)(=O)c2ccc(Br)cc2)CC1)N/N=C/c1cccnc1	-1.72%
COCCNC(=S)NNC(=O)c1cc(C2CC2)nc2ccccc12	14.8%
Cc1ccccc1C(=O)Nc1ccccc1C(=O)N1CCC(C)CC1	11.7%
CC(=O)O.CN(C)Cc1cn(CCC(=O)O)c2ccccc12	10.9%
O=C1N(Cc2cccnc2)C[C@@H]2C[C@@H](c3cccc(Oc4ccccc4)c3)N3CCC[C@@]123	-4.79%
C/C(=N\NC(=O)C1(C)CC1(Br)Br)c1cccc(NC(=O)c2ccc(C)o2)c1 (stereo not shown)	11.8%
CCCCCCCNC(=O)C1(CC2CC(c3ccc(Cl)cc3)=NO2)CCN(C(=O)OC(C)(C)C)CC1 (stereo not shown)	18.9%
CCOc1ccc(/C=N/NC(=O)C2CC2)cc1OC	19.1%
FC(F)(F)c1ccc(-c2n[nH]c(=S)o2)nc1	9.8%
O=C(Cc1ccccc1[N+](=O)[O-])NCCc1ccc(F)cc1	11.3%
CCOc1ccc(CN(C)CC(=O)NCc2ccc(F)cc2)cc1	-78.6%
O=C(/C=C/c1ccc(F)cc1)NCCNC(=O)/C=C/c1ccc(F)cc1	16.8%
CCC(=O)Nc1ccc(N2CCN(CC)CC2)c(Cl)c1	8.56%
O=C(CCN1C(=O)C2C3C=CC(C3)C2C1=O)N1CCN(c2ccc(F)cc2)CC1 (stereo not shown)	-5.37%
S=c1[nH]cnc2scc(-c3ccc(Cl)cc3)c12	10.5%
Cl.N=c1n(CCN2CCOCC2)c2ccccc2n1CC(O)COc1ccccc1 (stereo not shown)	-3.77%
O=C(NC1CCCCC1)C1CCN(c2nnnn2-c2ccccc2)CC1	3.39%

SMILES	hERG current change (%, negative = inhibition) at 1uM
CC1CCCN(CCCNC(=O)c2nn(C)c3c2CSc2ccccc2-3)C1 (stereo not shown)	-66.2%
CN(CC#CC(O)(c1ccccc1)c1ccccc1)C(C)(C)C	-40.8%
CC(C)Cc1ccc(C(C)C(=N)N)cc1.Cl (stereo not shown)	10.2%
Cc1cc[n+](CC(=O)Nc2cc(C(F)(F)F)ccc2Cl)cc1.[Cl-]	5.29%
CC(=O)c1cccc(OCC(O)CN2CCN(S(=O)(=O)c3c(F)cccc3F)CC2)c1.O=C(O)C(=O)O (stereo not shown)	1.4%
Cc1ccc(NC(=O)C(c2ccc(Cl)cc2)N2CCOCC2)cc1 (stereo not shown)	16.1%
CCOc1ccccc1CN1CCN(Cc2nc3ccccc3s2)CC1CCO (stereo not shown)	-67.7%
CCOC(=O)C1(CCOc2ccccc2)CCN(Cc2ccccc2O)CC1	-8.86%
CC(C)CCN1CCN(Cc2cccn2-c2cccnc2)CC1CCO (stereo not shown)	-9.84%
COc1cc(Br)c(C(=O)c2nccc3cc(OC)c(OC)cc23)cc1OC	10.6%
CN1CCN(c2nc(-c3cccs3)nc3ccccc23)CC1	-55%
O=C(O)c1ccc(NS(=O)(=O)c2cc(Cl)ccc2Cl)cc1O	4.19%
O=C(Nc1ccc(F)cc1)c1nc[nH]c1C(=O)O	18.5%
O=C(CCCCCn1c(SCC(=O)c2ccccc2)nc2ccccc2c1=O)NCc1ccco1	14.7%
O=C(c1cccc([N+](=O)[O-])c1)N1CCN(C/C=C/c2ccccc2)CC1	-21%
CCOC(=O)C1CCN(C(=O)CCc2c(C)nc3cc(-c4ccc(OC)cc4OC)nn3c2C)CC1	-10.6%
Cc1cccc(S(=O)(=O)Nc2cccc3c2C(=O)c2ccccc2-3)c1	3.03%
CCOC(=O)C1CCN(S(=O)(=O)c2cc(F)ccc2OC)CC1	8.83%
Cn1c(CN2CCCC2)nc2cc(NS(=O)(=O)c3ccc(Cl)cc3)ccc21	-31%
CCOc1ccc2nc(N3CCC(C(=O)N4CCN(C(=O)c5ccco5)CC4)CC3)sc2c1	-89.3%
CSc1ccc(CN2CCC(Cc3ccccc3)CC2)cc1	-29.6%
Fc1ccc(Cn2nnnc2C(c2cccs2)N2CCCCCC2)cc1 (stereo not shown)	0.84%
